# Results as given in the supplement of paper PMC4022240.
# ± gives the standard deviation.
# T1: HaloTag-ATRX ADD domain (163-292)
# T1 chain: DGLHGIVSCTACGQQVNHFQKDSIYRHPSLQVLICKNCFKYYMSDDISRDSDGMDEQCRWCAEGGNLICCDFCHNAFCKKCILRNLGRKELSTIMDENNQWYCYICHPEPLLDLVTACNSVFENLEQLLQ
# Experiments:
# Assay in all cases: peptide microarray binding signal (635 nm), min-max normalized on array (fraction of array maximum); higher = stronger binding
# [1] = biological target: T1, HaloTag-ATRX ADD domain (163-292)
# Protocol: (§1)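 Histone 13-mer peptides were synthesized as cellulose conjugates with a C-terminal 20-atom PEG linker and printed in triplicate on nitrocellulose. The sequence given is the unmodified backbone; PTMs (Kme1/2/3, Kac, Sph/Tph, Rme/Rme2a/Rme2s, Rcit) are listed in the label and the 'peptide modifications' condition. Slides were probed at 4 °C for 1 h with biotin-labelled (HQ)5-HaloTag reader fusions (ATRX-ADD, ING2-PHD) then streptavidin-Alexa647, or with rabbit histone antibodies then anti-rabbit Alexa647. The mean 635 nm signal of the triplicate spots was scaled 0-1 between the lowest and highest values on each array.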
# [2] = biological target: HaloTag-ING2 PHD (mouse Ing2 200-280)
# Protocol: as §1
# [3] = biological target: anti-H3K4me3 antibody ab8580
# Protocol: as §1
# [4] = biological target: anti-H3K9me3 antibody ab8898
# Protocol: as §1
# [5] = peptide region: H2B 1-13, peptide modifications: H2BK5ac H2BK11ac, binder concentration: 1:2,000 dilution
# [6] = peptide region: H2B 1-13, peptide modifications: H2BK5ac H2BK11ac, binder concentration: 1:10,000 dilution
# [7] = peptide region: H2A 11-23, peptide modifications: H2AK15ac, binder concentration: 1:2,000 dilution
# [8] = peptide region: H2A 11-23, peptide modifications: H2AK15ac, binder concentration: 1:10,000 dilution
# [9] = peptide region: H2B 7-19, peptide modifications: H2BK11ac H2BK12ac H2BS14ph H2BK15ac, binder concentration: 1:2,000 dilution
# [10] = peptide region: H2B 7-19, peptide modifications: H2BK11ac H2BK12ac H2BS14ph H2BK15ac, binder concentration: 1:10,000 dilution
# [11] = peptide region: H2A 11-23, peptide modifications: H2AK13ac H2AK15ac H2AT16ph, binder concentration: 1:2,000 dilution
# [12] = peptide region: H2A 11-23, peptide modifications: H2AK13ac H2AK15ac H2AT16ph, binder concentration: 1:10,000 dilution
# [13] = peptide region: H2B 7-19, peptide modifications: H2BK11ac H2BK12ac H2BS14ph, binder concentration: 1:2,000 dilution
# [14] = peptide region: H2B 7-19, peptide modifications: H2BK11ac H2BK12ac H2BS14ph, binder concentration: 1:10,000 dilution
binder,measurement,setting,value
PEPAKSAPAPKKG [H2B 1-13 P E P A Kac S A P A P Kac K G],peptide microarray binding signal,"[1]; peptide region: H2B 1-13, peptide modifications: H2BK5ac H2BK11ac, binder concentration: 50 nM",0.00439 ± 0.00015
same,peptide microarray binding signal,"[1]; peptide region: H2B 1-13, peptide modifications: H2BK5ac H2BK11ac, binder concentration: 500 nM",0.00957 ± 0.00041
same,peptide microarray binding signal,"[2]; peptide region: H2B 1-13, peptide modifications: H2BK5ac H2BK11ac, binder concentration: 10 nM",0.00853 ± 0.00038
same,peptide microarray binding signal,"[2]; peptide region: H2B 1-13, peptide modifications: H2BK5ac H2BK11ac, binder concentration: 100 nM",0.0114 ± 0.0021
same,peptide microarray binding signal,[3]; [5],0.00251 ± 0.0019
same,peptide microarray binding signal,[3]; [6],0.00108 ± 3.8e-05
same,peptide microarray binding signal,[4]; [5],0.00198 ± 0.00033
same,peptide microarray binding signal,[4]; [6],0.00225 ± 0.0002
RAKAKTRSSRAGL [H2A 11-23 R A K A Kac T R S S R A G L],peptide microarray binding signal,"[1]; peptide region: H2A 11-23, peptide modifications: H2AK15ac, binder concentration: 50 nM",0.00502 ± 0.00053
same,peptide microarray binding signal,"[1]; peptide region: H2A 11-23, peptide modifications: H2AK15ac, binder concentration: 500 nM",0.00495 ± 0.00038
same,peptide microarray binding signal,"[2]; peptide region: H2A 11-23, peptide modifications: H2AK15ac, binder concentration: 10 nM",0.00388 ± 5.4e-05
same,peptide microarray binding signal,"[2]; peptide region: H2A 11-23, peptide modifications: H2AK15ac, binder concentration: 100 nM",0.0051 ± 0.00094
same,peptide microarray binding signal,[3]; [7],0.000321 ± 6.7e-06
same,peptide microarray binding signal,[3]; [8],0.00126 ± 4.3e-05
same,peptide microarray binding signal,[4]; [7],0.0004228 ± 4.1e-06
same,peptide microarray binding signal,[4]; [8],0.00121 ± 4.9e-05
APAPKKGSKKAVT [H2B 7-19 A P A P Kac Kac G Sph Kac K A V T],peptide microarray binding signal,"[1]; peptide region: H2B 7-19, peptide modifications: H2BK11ac H2BK12ac H2BS14ph H2BK15ac, binder concentration: 50 nM",0.001661 ± 1.4e-05
same,peptide microarray binding signal,"[1]; peptide region: H2B 7-19, peptide modifications: H2BK11ac H2BK12ac H2BS14ph H2BK15ac, binder concentration: 500 nM",0.00238 ± 7.1e-05
same,peptide microarray binding signal,"[2]; peptide region: H2B 7-19, peptide modifications: H2BK11ac H2BK12ac H2BS14ph H2BK15ac, binder concentration: 10 nM",0.002447 ± 1.4e-05
same,peptide microarray binding signal,"[2]; peptide region: H2B 7-19, peptide modifications: H2BK11ac H2BK12ac H2BS14ph H2BK15ac, binder concentration: 100 nM",0.000709
same,peptide microarray binding signal,[3]; [9],0.000774 ± 0.00015
same,peptide microarray binding signal,[3]; [10],0.000685 ± 7.2e-06
same,peptide microarray binding signal,[4]; [9],0.000242 ± 2.5e-06
same,peptide microarray binding signal,[4]; [10],0.000461
RAKAKTRSSRAGL [H2A 11-23 R A Kac A Kac Tph R S S R A G L],peptide microarray binding signal,"[1]; peptide region: H2A 11-23, peptide modifications: H2AK13ac H2AK15ac H2AT16ph, binder concentration: 50 nM",0.0063 ± 0.00011
same,peptide microarray binding signal,"[1]; peptide region: H2A 11-23, peptide modifications: H2AK13ac H2AK15ac H2AT16ph, binder concentration: 500 nM",0.0115 ± 0.00047
same,peptide microarray binding signal,"[2]; peptide region: H2A 11-23, peptide modifications: H2AK13ac H2AK15ac H2AT16ph, binder concentration: 10 nM",0.01009 ± 7e-05
same,peptide microarray binding signal,"[2]; peptide region: H2A 11-23, peptide modifications: H2AK13ac H2AK15ac H2AT16ph, binder concentration: 100 nM",0.0109 ± 0.00022
same,peptide microarray binding signal,[3]; [11],0.001265 ± 1e-05
same,peptide microarray binding signal,[3]; [12],0.00297 ± 7.6e-05
same,peptide microarray binding signal,[4]; [11],0.00107 ± 7.3e-05
same,peptide microarray binding signal,[4]; [12],0.00179 ± 3.4e-05
APAPKKGSKKAVT [H2B 7-19 A P A P Kac Kac G Sph K K A V T],peptide microarray binding signal,"[1]; peptide region: H2B 7-19, peptide modifications: H2BK11ac H2BK12ac H2BS14ph, binder concentration: 50 nM",0.00197 ± 4e-05
same,peptide microarray binding signal,"[1]; peptide region: H2B 7-19, peptide modifications: H2BK11ac H2BK12ac H2BS14ph, binder concentration: 500 nM",0.00252 ± 9e-05
same,peptide microarray binding signal,"[2]; peptide region: H2B 7-19, peptide modifications: H2BK11ac H2BK12ac H2BS14ph, binder concentration: 10 nM",0.0046 ± 0.00019
same,peptide microarray binding signal,"[2]; peptide region: H2B 7-19, peptide modifications: H2BK11ac H2BK12ac H2BS14ph, binder concentration: 100 nM",0.00163 ± 3.3e-05
same,peptide microarray binding signal,[3]; [13],0.00215 ± 8.8e-05
same,peptide microarray binding signal,[3]; [14],0.000628 ± 6.7e-06
same,peptide microarray binding signal,[4]; [13],0.000423 ± 1.8e-05
same,peptide microarray binding signal,[4]; [14],0.00075 ± 4e-05
